Compound activity (PubChem)
Shown are actives, neighbours in structure and some others; about 1.7% of the full set was active somewhere.
TRHR agonist: TRH receptor (human) agonism | TRHR cells, calcium flux fluo-8, FDSS agonist mode | activation, % at 2 µM | 0.18% of 360,000 active | AID 493084; in the data active means activation above about 30%; further: 0% is about no effect
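In this calcium-flux screen, cells bearing human TRHR are dye-loaded with fluo-8, baselined for 10 cycles, then exposed to library compounds; positive kinetic calcium responses during the agonist phase mark hits, with TRH as control.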
hERG WT inh: KCNH2 (human, wildtype) channel inhibition | activity change, % at 1.84 µM | Q12809 | U2OS, BacMam KCNH2, thallium flux FluxOr; active compounds read low | 0.37% of 340,000 active;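 active means maximum activity change below -70%; inconclusive means maximum activity change between -70% and -50%; inactive means maximum activity change above -50%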; further: on the % scale 0 is the no-effect control and ±100 the full control effect
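U2OS cells were transduced with wild-type KCNH2 virus (2.03 x 10^8 / mL) for 4 h at room temperature, then cultured overnight at 37 C. Thallium flux was read with FluxOr dye. Rate constants were normalized to DMSO controls.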
TRHR enhancer: TRH receptor (human) allosteric enhancement | P34981 | 0.66% of 360,000 active | TRHR cells, fluo-8 calcium fluorescence, EC20 TRH enhancement | enhancement, % at 2 µM; in the data active means enhancement above about 30%; further: 0% is about no effect
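Enhancer read-out: after compound pinning and an initial kinetic agonist-mode read, an EC20 of TRH (10 nM final) was injected and fluo-8 calcium signal (Ex 480/Em 530) followed at 1 s/cycle for 100 cycles in TRHR-expressing cells.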
TRPML1 agonist: activates the human TRPML1 channel; TRPML1-expressing cells, Ca2+ dye fluorescence, FDSS; activation, % (concentration not given with the values); 0.12% of 410,000 active; AID 624414; in the data active means activation above about 50%; inconclusive means mostly about 30% to 49%; further: 0% is about no effect
Target sequence (Q9GZU1 whole entry, looked up): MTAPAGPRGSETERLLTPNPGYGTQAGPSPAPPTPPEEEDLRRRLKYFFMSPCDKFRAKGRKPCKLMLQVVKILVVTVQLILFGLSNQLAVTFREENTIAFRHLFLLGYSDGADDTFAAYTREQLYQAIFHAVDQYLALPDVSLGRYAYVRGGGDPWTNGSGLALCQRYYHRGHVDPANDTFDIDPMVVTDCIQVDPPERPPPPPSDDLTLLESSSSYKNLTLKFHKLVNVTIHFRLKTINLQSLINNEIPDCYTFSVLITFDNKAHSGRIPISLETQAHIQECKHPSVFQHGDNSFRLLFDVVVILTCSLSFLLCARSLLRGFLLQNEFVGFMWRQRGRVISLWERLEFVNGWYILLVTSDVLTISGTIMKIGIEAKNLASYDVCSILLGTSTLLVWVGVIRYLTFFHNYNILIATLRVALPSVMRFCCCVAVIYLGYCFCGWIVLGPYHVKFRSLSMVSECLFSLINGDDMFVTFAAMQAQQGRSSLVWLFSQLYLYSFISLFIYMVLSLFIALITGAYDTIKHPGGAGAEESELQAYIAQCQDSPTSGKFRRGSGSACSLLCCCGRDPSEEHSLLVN
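Kinetic FDSS Ca2+ read in Tet-induced TRPML1-DL cells (ABD Ca8 dye plus quencher, 45-90 min RT loading): baseline, then compound, then 110 s agonist window; EC80 agonist 54-4 at 4uM final added afterwards for a 110 s antagonist window.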
TRPML1 blocker: blocks the human TRPML1 channel; Q9GZU1; TRPML1-inducible cells, Ca2+ dye fluorescence, FDSS; active compounds read low; inhibition of EC80 agonist-evoked calcium signal; activity change, negative = inhibition, % (test concentration not listed); 0.02% of 390,000 active; in the data active means activity change below about -50%; inconclusive means between about -30% and that limit;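 further: stimulus is agonist 54-4 at its EC80 concentration; on the % scale 0 is the no-effect control and ±100 the full control effect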
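Tet-induced TRPML1-DL cells loaded with Ca8 no-wash calcium dye were read kinetically on FDSS. Compound addition was followed by EC80 agonist 54-4 (4 uM final); inhibition was read over 110 s.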
KCNH2 3.1 block: inhibitors of human KCNH2 3.1 potassium channel isoform | U2OS KCNH2 3.1, thallium flux FluxOr; active compounds read low | activity change, % (tested at about 1.8 µM) | 0.95% of 340,000 active;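 active means maximum activity change below -70%; inconclusive means maximum activity change from -70% to -50%; inactive means maximum activity change above -50%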;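 further: thallium influx rate constant from kinetic fluorescence after stimulation buffer; on the % scale 0 is the no-effect control and ±100 the full control effect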
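U2OS cells transduced with KCNH2 3.1 mutant virus (1.77 x 10^8 /mL, 4 h), plated overnight at 37 C, loaded 45 min with FluxOr dye plus Red40 quencher. Thallium flux rate constant from kinetic reads after stimulation buffer, normalised to controls.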
Starred values were filed as active, the others as inactive.

Results for O=C(NC1CCN(C(=O)Nc2cccc(Cl)c2)CC1)C1CCCCC1 ?
TRHR agonist: -0.1; hERG WT inh: -8.6; TRHR enhancer: 1.4; TRPML1 agonist: -0.2; TRPML1 blocker: -3.6; KCNH2 3.1 block: -72.8*

What do the screens show for `Cc1ccc(C(CC(=O)N2CCNCC2)c2ccccc2)c(O)c1C` (centres undefined)?
TRHR agonist: 1.8; hERG WT inh: -10.6; TRHR enhancer: -0.1; TRPML1 agonist: 2.4; TRPML1 blocker: 1.1; KCNH2 3.1 block: -107.4*

What do the screens show for `COCCCn1c(SCc2ccccc2F)nc2c(sc3ccccc32)c1=O`?
TRHR agonist: 0.4; TRHR enhancer: -2.6; TRPML1 agonist: -0.7; TRPML1 blocker: -5.1

How did Cc1cn([C@H]2C[C@H](O)[C@@H](CNCc3ccc(Oc4cc(-n5cccn5)ncn4)cc3)O2)c(=O)[nH]c1=O do in these assays?
hERG WT inh: 0.2; TRPML1 agonist: -0.5; TRPML1 blocker: -1.1; KCNH2 3.1 block: 0.8

How did CCOc1ccc(/C=C(\C(=O)O)c2ccc(S(=O)(=O)N3CCCCC3)s2)cc1OC do in these assays?
hERG WT inh: -10.6; TRPML1 agonist: 0.0; TRPML1 blocker: 16.7; KCNH2 3.1 block: 9.0

Results for CCOc1cc(/C=C2\CCCc3c2nc2ccccc2c3C(=O)O)ccc1OC ?
TRHR agonist: 151.1*; hERG WT inh: 3.1; TRHR enhancer: 14.9; TRPML1 agonist: 77.7*; TRPML1 blocker: -11.2; KCNH2 3.1 block: -10.0

Results for O=C(Cc1ccc(Cl)cc1)Nc1ccc(CN2CCCCC2)cc1 ?
TRHR agonist: 3.3; hERG WT inh: 21.1; TRHR enhancer: -0.7; TRPML1 agonist: 5.5; TRPML1 blocker: 2.3; KCNH2 3.1 block: -70.1*

What do the screens show for `Cc1cccc(C(=O)Nc2ccc(OCc3cc(=O)n4ccsc4n3)cc2)c1`?
TRHR agonist: -0.9; TRHR enhancer: 5.1; TRPML1 agonist: -1.1; TRPML1 blocker: -8.2

Results for c1ccc(Cc2noc(CN3CCN(C4CCc5ccccc5C4)CC3)n2)cc1 (centres undefined) ?
TRHR agonist: -0.4; hERG WT inh: 33.6; TRHR enhancer: -1.0; TRPML1 agonist: -0.1; TRPML1 blocker: 13.3; KCNH2 3.1 block: -126.9*

Results for Oc1c(C(Nc2ccccn2)c2ccccc2)ccc2cccnc12 (centres undefined) ?
TRPML1 agonist: 0.0

How did CCOC(=O)Cn1nc(C)cc1NC(=O)c1cc(OC)c(OC)c(OC)c1 do in these assays?
TRHR agonist: -0.3; hERG WT inh: 0.8; TRHR enhancer: -2.6; TRPML1 agonist: -0.2; TRPML1 blocker: -15.5; KCNH2 3.1 block: -8.3

What do the screens show for `c1ccc2sc(NCC3CCCO3)nc2c1` (centres undefined)?
TRHR agonist: 0.1; hERG WT inh: -2.3; TRHR enhancer: 3.6; TRPML1 agonist: 0.0; TRPML1 blocker: 2.5; KCNH2 3.1 block: 3.2

How did CN([C@@H](C(=O)OC(C)(C)C)c1ccccc1)S(=O)(=O)c1cccc(S(=O)(=O)N(C)[C@@H](C(=O)OC(C)(C)C)c2ccccc2)c1 do in these assays?
TRHR agonist: 0.3; hERG WT inh: -3.7; TRHR enhancer: 5.2; TRPML1 agonist: 70.5*; TRPML1 blocker: -19.1; KCNH2 3.1 block: 3.2

What do the screens show for `Cc1c(C(=O)N2CCN(CCc3ccccn3)CC2)oc2ccc(Cl)cc12`?
TRHR agonist: -0.7; hERG WT inh: -7.7; TRHR enhancer: 5.9; TRPML1 agonist: -0.4; TRPML1 blocker: 21.1; KCNH2 3.1 block: -102.7*

What do the screens show for `O=C(NC1CC(=O)N(c2cccc(F)c2)C1)C1CCCC1` (centres undefined)?
TRHR agonist: 0.3; TRHR enhancer: -2.3; TRPML1 agonist: -0.4; TRPML1 blocker: 9.6

How did CCOc1ccc(Nc2nc(-c3cccc(Cl)c3)c3c(n2)-c2ccccc2OC3)cc1 do in these assays?
TRHR agonist: 1.1; TRHR enhancer: -1.8; TRPML1 agonist: inconclusive; TRPML1 blocker: -29.0

Results for Cc1cccc(C(=O)NCCc2nnc(SCC(=O)Nc3cccc(C(=O)O)c3)n2C)c1 ?
TRHR agonist: 0.6; hERG WT inh: 21.3; TRHR enhancer: 3.1; TRPML1 agonist: 0.1; TRPML1 blocker: -10.4

What do the screens show for `O=C(CCCn1c(=O)[nH]c2ccccc2c1=O)NCCSCc1ccccc1`?
TRHR agonist: -1.0; hERG WT inh: 6.8; TRHR enhancer: -2.7; TRPML1 agonist: -0.6; TRPML1 blocker: 12.0; KCNH2 3.1 block: 0.4

How did CCOC(=O)n1cc(-c2cnc(CNC(=O)C(C)(c3ccccc3)c3ccccc3)o2)c2ccccc21 do in these assays?
TRHR agonist: 0.8; hERG WT inh: -40.4; TRHR enhancer: -8.5; TRPML1 agonist: -1.2; TRPML1 blocker: 19.7; KCNH2 3.1 block: -72.6*

How did O=C(Nc1ccccc1N1CCOCC1)c1ccc(Cl)nc1 do in these assays?
TRHR agonist: 0.4; hERG WT inh: 1.6; TRHR enhancer: 0.8; TRPML1 agonist: 0.0; TRPML1 blocker: -3.7; KCNH2 3.1 block: -105.2*

What do the screens show for `COc1ccc(Nc2nc(N3CCOCC3)nc(N3CCOCC3)n2)cc1Cl`?
TRHR agonist: -1.9; hERG WT inh: 27.7; TRHR enhancer: -3.6; TRPML1 agonist: 1.3; TRPML1 blocker: 14.3; KCNH2 3.1 block: 2.0

Results for O=C(c1ccccc1F)N1CCCC(C(=O)N2CCc3ccccc3C2)C1 (centres undefined) ?
TRHR agonist: -0.3; hERG WT inh: 2.1; TRHR enhancer: 17.0; TRPML1 agonist: -0.5; TRPML1 blocker: -6.5; KCNH2 3.1 block: -1.6

How did CCOC(=O)Cn1nc(C)cc1NC(=O)c1ccncc1 do in these assays?
TRHR agonist: 0.5; hERG WT inh: 3.4; TRHR enhancer: 34.1*; TRPML1 agonist: 0.0; TRPML1 blocker: -11.7; KCNH2 3.1 block: 8.3

Results for CN(C)c1nc(C#N)nc(N(C)C)n1 ?
TRHR agonist: -0.2; hERG WT inh: -3.5; TRHR enhancer: 32.7*; TRPML1 agonist: -0.5; TRPML1 blocker: 3.8; KCNH2 3.1 block: -2.1

How did CC1CCN(C(=O)Cn2cnc3c(cnn3C(C)(C)C)c2=O)CC1 do in these assays?
TRHR agonist: 0.2; hERG WT inh: 0.5; TRHR enhancer: 30.0*; TRPML1 agonist: -0.6; TRPML1 blocker: 4.9; KCNH2 3.1 block: -2.0

What do the screens show for `Cc1ccc(C)c(N(C)S(=O)(=O)c2ccc3[nH]cc(C(=O)NC4CCCC4)c(=O)c3c2)c1`?
TRHR agonist: 0.5; TRHR enhancer: -3.6; TRPML1 agonist: 3.0; TRPML1 blocker: 18.1

How did COc1ccc(CCNc2ncnc3c2c(-c2ccccc2)cn3-c2ccc(Cl)cc2)cc1OC do in these assays?
TRHR agonist: 1.0; TRHR enhancer: -8.0; TRPML1 agonist: 76.8*; TRPML1 blocker: -18.1
